ELG1 genotoxic: inducers of genotoxicity in HEK293T ELG1-luciferase cells. HEK293T ELG1-luciferase reporter, luminescence, 16 h. Potency, µM (highest dose often 46 µM), for the others: at the top dose activity change, positive = activation, most hits filed as activators. 330,000 tested, 1.3% active; further: % of control where 0% means no effect; nearly all actives have a fitted effect of over 60% in size
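HEK293T cells expressing luciferase-tagged ELG1 were exposed to compound or DMSO vehicle for 16 hr at 37 °C and 5% CO2. Luciferase activity was then measured with ONE-Glo after 30 min at room temperature.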
SMN2 splice enh: increases expression of the SMN2 splice variant | HEK293 SMN2-luciferase splicing reporter, luminescence, 30-36 h | Potency, µM (doses to about 46.1 µM), for inactives: at the highest dose activity change, positive = activation, actives largely listed as activators | 210,000 tested, 2.8% active | AID 1458; further: % of control where 0% means no effect; nearly all actives have a fitted effect of over 55% in size
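HEK293 cells carry an SMN2 minigene-luciferase reporter in which exon 7 inclusion puts luciferase in frame. Cells were seeded at 2000 cells/well, attached for 10-12 hours, then exposed to compounds for 30-36 hours at 37C before ONE-Glo luminescence.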
NPC1 prom act: NPC1 promoter activation. Huh7 NPC1 promoter luciferase reporter, 24 h. Potency, µM (doses to about 9.22 µM), for inactives: at the highest dose activation, usual class: activators. 320,000 tested, 2.4% active; further: % of control where 0% means no effect; nearly all actives have a fitted effect of over 60% in size
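NPC1 promoter–luciferase Huh7 cells; 24 h compound; luminescence.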
Rab9 promoter act: activators of Rab9 promoter | 320,000 tested, 2.8% active | Huh7 Rab9 promoter-luciferase reporter, luminescence, 24 h | Potency, µM (highest dose often 9.22 µM), inactives show top-dose activation, negative = inhibition, usual class: activators; further: % of control where 0% means no effect; nearly all actives have a fitted effect of over 60% in size
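Stable Rab9-luc Huh7, 1500 cells/well, 2 h settle; cmpd in DMSO, 24 h, 37 °C/5% CO2; luciferase reagent 10 min RT; luminescence.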
FLuc modulator: firefly luciferase modulation, counter-screen for miR-21 project | P08659 | purified FLuc, Km substrates, luminescence inhibition | Potency, µM (highest dose often 57.5 µM), for inactives: at the top dose activity change, negative = inhibition, usual class: inhibitors | 360,000 tested, 6.9% active;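 further: plate controls were vehicle for no effect and reference inhibitor for full effect; nearly all actives have a fitted effect of over 55% in size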
Target sequence (P08659 whole entry, looked up): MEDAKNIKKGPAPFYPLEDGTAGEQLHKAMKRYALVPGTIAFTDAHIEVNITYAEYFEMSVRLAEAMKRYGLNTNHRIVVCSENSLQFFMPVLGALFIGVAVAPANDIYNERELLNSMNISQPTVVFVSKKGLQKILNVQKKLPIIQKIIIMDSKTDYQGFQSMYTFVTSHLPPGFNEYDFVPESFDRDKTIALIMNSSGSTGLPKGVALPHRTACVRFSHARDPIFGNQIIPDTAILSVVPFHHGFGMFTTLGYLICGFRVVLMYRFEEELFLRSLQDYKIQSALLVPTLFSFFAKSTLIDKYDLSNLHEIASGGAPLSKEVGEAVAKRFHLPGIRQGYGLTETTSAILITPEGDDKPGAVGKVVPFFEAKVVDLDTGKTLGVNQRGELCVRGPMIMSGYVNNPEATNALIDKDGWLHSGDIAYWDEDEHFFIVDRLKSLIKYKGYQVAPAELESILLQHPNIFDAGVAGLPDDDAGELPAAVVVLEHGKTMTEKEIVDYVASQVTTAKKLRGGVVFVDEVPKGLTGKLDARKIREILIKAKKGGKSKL
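Purified P. pyralis luciferase (10nM final) with 10uM D-luciferin and 10uM ATP (Km levels) in 50mM Tris acetate pH 7.5, 10mM Mg acetate, 0.01% Tween-20, 0.05% BSA; qHTS 6-point titration, ~60 µM downward; luminescence read.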
ELG1 DNA repair: inhibitors of ELG1-dependent DNA repair in HEK293T cells; 330,000 tested, 2.3% active; AID 504467; HEK293T ELG1-luciferase reporter, luminescence, 16 h; DNA damage induced by 5-fluorouridine; Potency, µM (titrated, usually from 46.1 µM), inactives show at the top dose activity change, negative = inhibition, hits mostly inhibitors; further: on the % scale 0 is the no-effect control and ±100 the full control effect; nearly all actives have a fitted effect of over 55% in size
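Luminescence from the luciferase reporter, measured 30 min after ONE-Glo reagent at room temperature, was the read-out. Beforehand, 2,000 cells per well were exposed for 16 hr at 37 °C to 5-fluorouridine together with compound or vehicle.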
* hit, by the source's call; [ ] = another dose, or the depositor's remark. Most compounds without a hit are left out; they make up all but 9.2% or so of the library. The call rests on the fitted dose curve; in most records, active means well fitted curve in the direction sought with a large enough effect; inconclusive means small, poorly fitted or top-dose-only effect, or another doubt; inactive means no such curve, though single readings can be large; an effect the other way counts as inactive or inconclusive. Potency means the concentration at half of the fitted maximal effect.

COc1cccc(C(=O)Nc2cccc(C(=O)NC3=NN(c4c(Cl)cc(Cl)cc4Cl)C(=O)C3)c2)c1 was read as ELG1 genotoxic 9.2%, SMN2 splice enh 8.7%, NPC1 prom act -1.8%, Rab9 promoter act 17.4%, FLuc modulator 9.53µM* and ELG1 DNA repair -0.9%.
Cc1ccc(NC(=O)c2cc(N(C)C)ccc2[P+](=O)O)cc1 was read as ELG1 genotoxic inconclusive, SMN2 splice enh -6.6%, NPC1 prom act 10.6%, Rab9 promoter act 1.6%, FLuc modulator 19µM* and ELG1 DNA repair inconclusive.
Screening CCn1c(C)nc2cc(C(=O)N/N=C/c3ccc(N4CCOCC4)cc3)ccc21 returned ELG1 genotoxic -0.4%, SMN2 splice enh 10.9%, NPC1 prom act 10.6%, Rab9 promoter act 2.1%, FLuc modulator -18.2% and ELG1 DNA repair 6.6%.
For O=C(Cc1nc2ccccc2[nH]1)c1cccc([N+](=O)[O-])c1 the results were ELG1 genotoxic -6.1%, NPC1 prom act inconclusive, Rab9 promoter act 5.6%, FLuc modulator 23.9µM* and ELG1 DNA repair 4.11µM*.
For Cn1c(=O)c2c(nc(Br)n2Cc2ccccc2Cl)n(C)c1=O the results were ELG1 genotoxic -8.9%, SMN2 splice enh -20.4%, NPC1 prom act -3.1%, Rab9 promoter act -9.4%, FLuc modulator 2.4% and ELG1 DNA repair -7.2%.
CC1CC(C)CN(CCCNC(=O)CN2C(=O)c3cccnc3Oc3ccc(Cl)cc32)C1 (stereo not given) was read as ELG1 genotoxic -1.6%, NPC1 prom act -1.4%, Rab9 promoter act -10.8%, FLuc modulator 1.5% and ELG1 DNA repair 4.9%.
`O=C(NC(C(=O)N/N=C/c1c2ccccc2cc2ccccc12)c1n[nH]c(=O)c2ccccc12)c1ccccc1` (stereo not given) gave ELG1 genotoxic -2.6%, NPC1 prom act -0.3%, Rab9 promoter act 8.3%, FLuc modulator 1.4% and ELG1 DNA repair -22.8%.
For Cc1cccc(NC(=O)c2ccc3nccnc3c2)n1 the results were ELG1 genotoxic inconclusive, NPC1 prom act inconclusive, Rab9 promoter act 28.4%, FLuc modulator inconclusive and ELG1 DNA repair inconclusive.
Cc1ccc(NC(=O)C(Cc2ccccc2)NS(=O)(=O)c2cccc3nsnc23)c(C)c1 (stereo not given) was read as SMN2 splice enh -35.4% and FLuc modulator -13.9%.
O=C(Nc1ccc(Cl)c(S(=O)(=O)N2CCCCC2)c1)c1cccnc1 was read as ELG1 genotoxic -7.8%, NPC1 prom act -6.6%, Rab9 promoter act -1.2%, FLuc modulator 3.3% and ELG1 DNA repair inconclusive.
`O=C(Nc1ccc2c(c1)OCO2)c1ccc(Br)s1` gave ELG1 genotoxic 1.84µM*, SMN2 splice enh 12.6µM*, NPC1 prom act 1.78µM*, Rab9 promoter act 1.58µM*, FLuc modulator 3.38µM* and ELG1 DNA repair inconclusive.
Cc1c(Cl)c([N+](=O)[O-])nn1CCCC(=O)NCCc1ccccc1 was read as ELG1 genotoxic 10.6%, SMN2 splice enh 16.4%, NPC1 prom act 10.6%, Rab9 promoter act inconclusive, FLuc modulator inconclusive and ELG1 DNA repair inconclusive.
Screening Cc1ccc(-n2nc(CN3CCOCC3)c(-c3ccccc3)c2N)c(C)c1 returned ELG1 genotoxic -2.5%, SMN2 splice enh -11.0%, NPC1 prom act -0.8%, Rab9 promoter act -3.1%, FLuc modulator 2.5% and ELG1 DNA repair 9.4%.
Screening COc1ccc(N2CC(C(=O)Nc3nnc(SCc4ccccn4)s3)CC2=O)cc1 (stereo not given) returned ELG1 genotoxic 1.1%, SMN2 splice enh 16.1%, NPC1 prom act -1.6%, Rab9 promoter act 1.6%, FLuc modulator -0.2% and ELG1 DNA repair 15.6%.
Screening O=C(Nc1cccc(Cl)c1)OCCOc1ccccc1 returned ELG1 genotoxic 14.8%, NPC1 prom act inconclusive, Rab9 promoter act inconclusive, FLuc modulator 21.3µM* and ELG1 DNA repair inconclusive.
For COc1ccc(-c2cc(C(=O)Nc3nc4ccccc4s3)c3ccccc3n2)cc1OC the results were ELG1 genotoxic -3.7%, SMN2 splice enh -34.5%, NPC1 prom act -1.7%, Rab9 promoter act -0.5%, FLuc modulator 16.9µM* and ELG1 DNA repair 14.6µM*.
CC1=N/C(=C\c2ccc(OC(C)C)cc2)C(=O)N1c1ccc(C(=O)O)cc1 was read as ELG1 genotoxic 5.5%, SMN2 splice enh -8.8%, NPC1 prom act 0.2%, Rab9 promoter act -3.6%, FLuc modulator 12µM* and ELG1 DNA repair 0.1%.
For Cc1cccc(C)c1OCC(=O)Nc1ccc2c(c1)OCCO2 the results were ELG1 genotoxic inconclusive, NPC1 prom act 13.1%, Rab9 promoter act 17.2%, FLuc modulator inconclusive and ELG1 DNA repair inconclusive.
For Cc1ccc(/C(N)=N/OC(=O)Cc2ccccc2)cc1 the results were ELG1 genotoxic inconclusive, SMN2 splice enh 19.7%, NPC1 prom act 17.6%, Rab9 promoter act 1.3%, FLuc modulator 19µM* and ELG1 DNA repair inconclusive.
`CCCOc1ccc(CNC(=O)Cc2cccs2)cc1` gave ELG1 genotoxic inconclusive, NPC1 prom act inconclusive, Rab9 promoter act inconclusive, FLuc modulator 19µM* and ELG1 DNA repair inconclusive.
`Cn1c(=O)c2c(nc(Cl)n2CCOc2ccccc2)n(C)c1=O` gave ELG1 genotoxic -12.0%, NPC1 prom act -5.4%, Rab9 promoter act -11.3%, FLuc modulator 0.2% and ELG1 DNA repair 9.2µM*.
Cc1cc(C)c2c(=O)cc(CSCC(=O)Nc3ccccc3Cl)[nH]c2c1 was read as FLuc modulator -1.7%.
Screening Cc1cccc(C(=O)Nc2cccc(C(=O)OCc3cc(=O)n4nc(C(C)C)sc4n3)c2)c1 returned FLuc modulator -19.9%.
Screening COc1ccc(-c2cc3nc(-c4ccccc4)cc(N4CCCC(O)C4)n3n2)cc1 (stereo not given) returned ELG1 genotoxic -6.9%, NPC1 prom act 0.0%, Rab9 promoter act -4.1%, FLuc modulator -5.9% and ELG1 DNA repair 16.4µM*.
`O=C(Nc1cccc(NC(=O)c2ccc(Cl)cc2Cl)c1)c1cccnc1` gave ELG1 genotoxic -9.4%, NPC1 prom act -4.9%, Rab9 promoter act -4.6%, FLuc modulator 13.5µM* and ELG1 DNA repair -29.7%.
CCCOc1cc(N(CC)CC)ccc1/C=C(/C#N)c1nc2ccc(C)cc2[nH]1 was read as ELG1 genotoxic -6.6%, NPC1 prom act -9.6%, Rab9 promoter act -0.4%, FLuc modulator -9.0% and ELG1 DNA repair 4.61µM*.

Screening results: PubChem, National Center for Advancing Translational Sciences (NCATS)
